aSyn UTR act: Activators via SNCA 5'UTR binding, MLPCN; alpha-synuclein 5'UTR reporter, activators screen; activity score, % (tested at 7.5 µM), hits read low; actives 7.1% (n = 300,000); in the data active = activity score below about -60%
* hit, by the source's call. The list is a sample of the results.

How did c1ccc(OCCOc2ccccc2-c2nnco2)cc1 do in these assays?
aSyn UTR act: -64.4*

Results for CC(Sc1nnc(NC2CCCCC2)s1)C(=O)Nc1ccc2c(c1)C(=O)c1ccccc1C2=O (stereo not given) ?
aSyn UTR act: -79.1*

What do the screens show for `Cc1ccc(NC(=O)c2cc3ccccc3cc2O)cc1`?
aSyn UTR act: -179.4*

How did O=C(NCCc1ccccc1F)C(=O)Nc1nccs1 do in these assays?
aSyn UTR act: -122.1*

Results for CCCC(=O)NC(c1ccc2c(c1)OCO2)c1cc(Cl)c2cccnc2c1O (stereo not given) ?
aSyn UTR act: 80.4

How did COCCN(CCOC)S(=O)(=O)c1ccc(C(=O)Nc2sc3c(c2C(N)=O)CCCCC3)cc1 do in these assays?
aSyn UTR act: -106.6*

How did c1ccc(-c2noc(C3CCCCC3)n2)nc1 do in these assays?
aSyn UTR act: -81.8*

How did CCCCc1nc2cc(C(=O)N3CCC(O)CC3)ccc2o1 do in these assays?
aSyn UTR act: -82.7*

What do the screens show for `CCCCc1ccc(-c2csc(/C(C#N)=C\c3ccco3)n2)cc1`?
aSyn UTR act: -106.2*

What do the screens show for `Cc1cccc(/C=C/c2nc3ccccc3c(=O)[nH]2)c1`?
aSyn UTR act: -93.7*

What do the screens show for `Cn1cccc1-c1nc2ccccc2[nH]1`?
aSyn UTR act: -114.1*

How did c1ccc(C2=NNC(c3ccccn3)=NN2)nc1 do in these assays?
aSyn UTR act: -118.0*

What do the screens show for `CCc1nnc(NC(=O)c2ccc3ncsc3c2)s1`?
aSyn UTR act: -102.0*

How did COc1ccccc1C(=O)O/N=C(\N)c1ccc(Cl)cc1 do in these assays?
aSyn UTR act: -263.7*

How did COc1ccc(Br)c(C(=O)Nc2nc3ccccc3[nH]2)c1 do in these assays?
aSyn UTR act: -87.1*

How did O=C(CC1CCCCC1)NCc1ccccc1Cl do in these assays?
aSyn UTR act: -107.2*

How did Cc1csc(NC(=O)Cc2c(F)cccc2Cl)n1 do in these assays?
aSyn UTR act: -131.2*

Results for Brc1ccc(OCc2nc3ccccc3[nH]2)cc1 ?
aSyn UTR act: -213.6*

Results for Cc1c(Cl)c(C(=O)NNC(=S)Nc2ccccc2)nn1C ?
aSyn UTR act: -101.8*

Results for CCOC(=O)c1cnc(-n2nc(C)cc2C)nc1NNc1nc(-c2ccccc2)cc(-c2ccccc2)n1 ?
aSyn UTR act: 81.7

What do the screens show for `Fc1ccccc1CSc1nnc(-c2ccccc2)o1`?
aSyn UTR act: -152.3*

Results for CCCn1cnc2cc(NCc3ccc(Br)cc3)ccc21 ?
aSyn UTR act: -93.1*

What do the screens show for `c1ccc(-n2nc3c(ccc4cnnc43)[nH]2)cc1`?
aSyn UTR act: -128.7*

Results for CNc1nc(-c2ccc3c(c2)CCN3C(=O)c2cccc(F)c2)cs1 ?
aSyn UTR act: -427.2*

What do the screens show for `CC(C)(C)Cc1nnc(NC(=O)CSc2ccccc2)s1`?
aSyn UTR act: -136.9*

What do the screens show for `N#C/C(=C\c1ccc(Cl)cc1)c1nc(-c2ccco2)cs1`?
aSyn UTR act: -66.0*

Results for Cc1ccc(C(=O)Nc2ccc(C(F)(F)F)n(C)c2=O)cc1 ?
aSyn UTR act: -144.6*

What do the screens show for `COc1ccc(C(=O)CSc2nccn2C)c(OC)c1`?
aSyn UTR act: -79.8*

Results for NC(=O)c1ccc2nc(NC(=O)c3ccc(N)cc3)sc2c1 ?
aSyn UTR act: -78.7*

Results for Cc1ccc(NC(=O)Nc2ccc(F)cc2)nc1 ?
aSyn UTR act: -108.2*

How did Cc1ccc(Oc2ccc(/C=N/O)cn2)cc1 do in these assays?
aSyn UTR act: -83.2*

How did CC(C)c1cc(C(=O)Nc2cc(Cl)ccc2O)no1 do in these assays?
aSyn UTR act: -290.0*

Results for S=C(NCCc1ccccc1)NC1CCCCCC1 ?
aSyn UTR act: -114.2*

Results for Brc1cc2c(cc1/C=N/Nc1nc3ccccc3s1)OCO2 ?
aSyn UTR act: -116.9*

How did Cc1ccc(NC(=O)CSc2nnc(-c3ccccc3C)o2)cc1C do in these assays?
aSyn UTR act: -88.7*

What do the screens show for `Cc1cc(Cl)c2oc(C(=O)N3CCN(c4ccncc4)CC3)c(C)c2c1`?
aSyn UTR act: 90.3

How did Oc1c(/C=N/Nc2cccc3cccnc23)ccc2ccccc12 do in these assays?
aSyn UTR act: -163.9*

What do the screens show for `Nc1ccccc1C(=O)NNC(=O)C(=O)/C=C(\O)c1ccccc1`?
aSyn UTR act: -138.9*

What do the screens show for `Clc1ccc(/C=N/Nc2nnc(-c3ncc[nH]3)c3ccccc23)cc1`?
aSyn UTR act: -169.1*

Results for Cc1cc(C)n(-c2ccc(C(=O)Nc3nc4ccccc4s3)cc2)n1 ?
aSyn UTR act: -97.3*

How did NC(=O)COc1ccc2cc(-c3ccccc3)c(=O)oc2c1 do in these assays?
aSyn UTR act: -86.7*

How did CCOc1ccc(NC2=C(OC)C(=O)c3ccccc3C2=O)cc1 do in these assays?
aSyn UTR act: -94.4*

How did C=C1C(=O)O[C@@H]2C[C@@H](C)[C@@H]3C=CC(=O)[C@@]3(C)[C@@H](OC(C)=O)[C@H]12 do in these assays?
aSyn UTR act: 95.4

How did CCn1cc([N+](=O)[O-])c(C(=O)Nc2nc3ccc(OC)cc3s2)n1 do in these assays?
aSyn UTR act: -83.9*

How did CC(C)Oc1cc(O)c2c(=O)c(-c3ccc(O)cc3)coc2c1 do in these assays?
aSyn UTR act: -138.3*

Results for CCOc1ccc(/C=N/NC(=O)c2ccoc2C)cc1OC ?
aSyn UTR act: -110.1*

Results for Cc1cccc(NC(=O)c2cc(-c3ccc(C)s3)nc3ccccc23)n1 ?
aSyn UTR act: -93.3*

How did COc1ccc2oc(=O)c(C(=O)N3CCN(c4ccccc4C)CC3)cc2c1 do in these assays?
aSyn UTR act: -157.3*

Results for Cc1ccc(NC2=C(Cl)C(=O)N(C3CCCCC3)C2=O)cc1 ?
aSyn UTR act: -123.5*

How did Cc1ccc(COc2ccc3c(c2)OCO3)cc1 do in these assays?
aSyn UTR act: -114.0*

How did N#C/C(=C\c1ccc(N2CCOCC2)c([N+](=O)[O-])c1)c1nc2ccccc2[nH]1 do in these assays?
aSyn UTR act: -162.9*

How did COCCn1c(SCc2nc3ccccc3s2)nc2ccccc21 do in these assays?
aSyn UTR act: -144.1*

How did O=C(Nc1ccccc1)C1=C[C@H](c2ccccc2)C[C@H](OCCCCO)O1 do in these assays?
aSyn UTR act: -146.5*

What do the screens show for `CC1CCCN(C(=O)COC(=O)c2n[nH]c3ccccc23)C1` (stereo not given)?
aSyn UTR act: -140.0*

How did CC(C)(C)c1ccc(NC(=O)Nc2ccc(OCC(=O)N3CCOCC3)cc2)cc1 do in these assays?
aSyn UTR act: -72.3*

How did C=CCSc1n[nH]c(-c2ccc(OCCCC)cc2)n1 do in these assays?
aSyn UTR act: -89.2*

Results for COc1ccc(/C(C)=N/Nc2ncc(Cl)cc2Cl)c(O)c1 ?
aSyn UTR act: -92.0*

What do the screens show for `C=CCOc1ccc2nc(NC(=O)OC)[nH]c2c1`?
aSyn UTR act: 65.9

How did CN(c1ccc(C(=O)NCCSCc2ccco2)cc1)S(C)(=O)=O do in these assays?
aSyn UTR act: -75.9*

How did O=C(NC1CCCCC1)c1cc(-c2cccc(Cl)c2)on1 do in these assays?
aSyn UTR act: -235.5*

How did NS(=O)(=O)c1cccc(NC(=O)/C=C/c2cccs2)c1 do in these assays?
aSyn UTR act: -101.2*

How did Nc1nnc(SCc2coc(-c3ccc(Cl)cc3)n2)s1 do in these assays?
aSyn UTR act: -118.2*

What do the screens show for `Cc1ccc(/C=N\NC(=O)c2ccc3c(c2)OCO3)o1`?
aSyn UTR act: -80.6*

Screening results as filed in PubChem.
